Screen size: about 3,300 compounds; about 280 (8.5%) were called active.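 How the source made its calls: active means mean growth inhibition over the two runs of 50% or more; inactive means mean growth inhibition under 50%.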 Shown is part of a subset that was picked to be rich in actives.

In PubChem BioAssay AID371 (SRMLSC, 2006) one finds growth inhibition data, which are given here for 101 compounds.

A short description of this test: A549 NSCLC cell proliferation inhibitors – ATP luminescence, human non-small cell lung line, primary screen (AID 371).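 Further: compound exposure lasted 72 h before the ATP read; 0% = untreated cell signal and 100% = no luminescence left.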 Conditions: at 10 µM, stronger effect = higher value.
Turning to `O=C(Cc1cscn1)c1ccc(O)cc1O`, the growth inhibition was 2.87% (inactive).

On to `C=CCNc1nc(N2CCOCC2)c(C#N)c2c1CN(C)CC2`, for which the growth inhibition is 2.03% (inactive).

Regarding `CCCCSc1nc(N)c(C#N)c(-c2cccs2)c1C#N`, the growth inhibition was 40.8% (inactive).

Take `C=CCn1c(=N)c(C(=O)OCC)cc2c(=O)n3cccc(C)c3nc21`: the growth inhibition is 16.9% (inactive).

Consider `Cc1nc2c(o1)CCc1ccccc1C2O` (stereo unspecified), for which the growth inhibition is 0.13% (inactive).

Regarding `CCCCCn1c2nc3ccccc3nc2c2c(=O)n(CC(C)C)cnc21`, the growth inhibition is -1.51% (inactive).

As to `Cc1nnc(NCc2n[nH]c(=O)c3ccccc23)c2ccccc12`, the growth inhibition was 69.7% (active).

For the compound `O=C(c1ccccc1F)N1CCC(N2CCCCCC2)CC1`, the growth inhibition is 2.62% (inactive).

Turning to `Cc1ccc(N2C(=O)c3sc4nnc(C)c(=O)n4c3C2=O)cc1`, the growth inhibition was -7.4% (inactive).

Turning to `Cn1ncc(N=Cc2c(O)ccc3ccccc23)c1C(=O)N1CCOCC1`, the growth inhibition was 3.71% (inactive).

In the case of `CN(CCCCCNC(=O)/C=N/O)Cc1ccccc1`, the growth inhibition was -0.65% (inactive).

Consider `COn1c(=S)[nH]c2ccccc2c1=O`, for which the growth inhibition was 3.49% (inactive).

Turning to `COc1ccc(-c2oc3ncn4nc(COc5ccccc5)nc4c3c2-c2ccc(OC)cc2)cc1`, the growth inhibition is 10.6% (inactive).

Turning to `CC1C[C@@]2(NC(=O)NC2=O)C(C)CN1C` (stereo partly specified), the growth inhibition was 2.94% (inactive).

In the case of `CSc1nc(N)c(C#N)c(-c2ccccc2Cl)c1C#N`, the growth inhibition was 60.5% (active).

As for `CCCCC(=O)O[C@H]1CC[C@H]2[C@@H]3CCc4cc(O)ccc4[C@H]3CC[C@]12C`, the growth inhibition was 92.3% (active).

With `COC(=O)c1ccccc1N1C(=O)[C@@H]2C(c3ccc(Br)cc3)=NO[C@@H]2C1=O`, the growth inhibition was 3.29% (inactive).

For `Cc1cc(O)ccc1-c1cnc2ccccc2n1`, the growth inhibition was 13% (inactive).

On to `CCOC(=O)c1c(CN2CCN(CCO)CC2)n(C)c2cc(Br)c(OC)cc12`, for which the growth inhibition is 84.4% (active).

On to `COCCNc1ncnc2c1cnn2-c1ccc(Cl)cc1`, for which the growth inhibition is 26.1% (inactive).

For the compound `CCSC(SCC)[C@H](O)[C@@H](O)[C@H](O)[C@H](O)CO`, the growth inhibition was -2.15% (inactive).

Regarding `OCCN=C(c1ccccc1)C12CN3CN(CN(C3)C1)C2`, the growth inhibition is -0.01% (inactive).

On to `CCC(=O)Nc1nc(C)c(Oc2ccccc2)c(=O)[nH]1`, for which the growth inhibition was 1.39% (inactive).

For the compound `COc1ccc(C2=Nn3c(nnc3-c3ccccc3)SC2)cc1OC`, the growth inhibition was 8.86% (inactive).

Turning to `CN1C(=S)SC(N(O)C(=O)Nc2ccccc2)C1(C)C` (stereo unspecified), the growth inhibition was 8.85% (inactive).

As to `CCOC(=O)CNC(=O)Nc1ccccc1C(=O)OC`, the growth inhibition is -3.41% (inactive).

Consider `Oc1c(C=Nc2cccnc2)sc2ccccc12`, for which the growth inhibition was 9.67% (inactive).

Consider `CCCCOC(=O)CSC1=C(C#N)C(c2ccccc2OC)C(C#N)C(=O)N1` (stereo unspecified), for which the growth inhibition was 6.07% (inactive).

Regarding `CCOC(=O)C1=C(C)NC(=O)C1CC(=O)Nc1ccccc1` (stereo unspecified), the growth inhibition is -0.76% (inactive).

For the compound `COc1ccc(CN(C#N)c2nc(SC)nc(N(C)C)n2)cc1`, the growth inhibition is 32.9% (inactive).

As for `CN(C)CC(O)COc1ccc(-c2ccc(C#N)cc2)cc1` (stereo unspecified), the growth inhibition is 64.2% (active).

For the compound `COc1ccc(CCCNC(=O)CC#N)cc1OC`, the growth inhibition is 0.39% (inactive).

With `CC(CN1c2ccccc2Sc2ccccc21)N(C)C` (stereo unspecified), the growth inhibition was 25.9% (inactive).

As for `Nc1c(C(=O)NCC2CCCO2)c2nc3ccccc3nc2n1/N=C/c1ccncc1` (stereo unspecified), the growth inhibition is 2.51% (inactive).

In the case of `CCOc1cc2nc(-c3ccc(OC)c(OC)c3)nc(N3CCOCC3)c2cc1OC`, the growth inhibition is 66.5% (active).

`O=C(O)/C=C/c1ccc(O)c(O)c1`: the growth inhibition was -1.3% (inactive).

Consider `Cc1ccc(S(=O)(=O)N2CCN(c3nc(C(C)C)c4c(c3C#N)CC(C)(C)OC4)CC2)cc1`, for which the growth inhibition is 29.3% (inactive).

On to `O/N=C/c1ccc(OCC(O)COc2ccc(/C=N/O)cc2)cc1`, for which the growth inhibition is -5.19% (inactive).

For the compound `Cc1ccc2nc(C(F)(F)F)c(C#N)c(N)c2c1`, the growth inhibition is 63.8% (active).

For `Cc1ccc2[nH]c3c(c2c1)CN(C(=O)CN1CC(C)OC(C)C1)CC3` (stereo unspecified), the growth inhibition was 3.04% (inactive).

On to `CCOC(=O)C1=C(C)OC(N)=C(C#N)C1c1cc2ccccc2nc1N1CCCCC1` (stereo unspecified), for which the growth inhibition is 22.5% (inactive).

Regarding `Cc1c(NC(=O)C(CC(=O)O)NCc2ccco2)c(=O)n(-c2ccccc2)n1C` (stereo unspecified), the growth inhibition was 5.55% (inactive).

Take `CC(=O)N1CCN(c2nc(CC(C)C)c3c(c2C#N)CCC3)CC1`: the growth inhibition was 22.1% (inactive).

As to `CCOC(=O)N1CCN(C2OC(=O)c3ccccc32)CC1` (stereo unspecified), the growth inhibition is -1.65% (inactive).

On to `Cc1c(C)n(C(=O)CSc2nccn2C)c2ccccc12`, for which the growth inhibition is -7.69% (inactive).

On to `c1ccc(CN2CCN(c3nc(-c4ccccn4)nc4ccccc34)CC2)cc1`, for which the growth inhibition is 60% (active).

Turning to `O=C(Nc1ccc2c(c1)OCCO2)c1ccc(Br)o1`, the growth inhibition was 19.2% (inactive).

Turning to `O=c1[nH]c(CN2CCCCC2)nc2c1C1(CCCCC1)Cc1ccccc1-2`, the growth inhibition is -4.24% (inactive).

For the compound `COC(=O)c1cccc(Nc2cc(C)nc(-c3ccccc3O)n2)c1`, the growth inhibition was 17.6% (inactive).

`C/C=C/c1ccccc1OCc1ccc(C(=O)O)o1`: the growth inhibition was 6.28% (inactive).

Regarding `Nc1ncnc2c1ncn2[C@@H]1O[C@H](CO)[C@@H](O)[C@H]1O`, the growth inhibition is 1.29% (inactive).

For the compound `COc1ccc(OC)c(C2=Nn3c(nnc3-c3ccco3)SC2)c1`, the growth inhibition is 23.2% (inactive).

As to `CN=C(c1ccco1)n1c(=S)nc(-c2ccco2)n(C)c1=S`, the growth inhibition is 5.55% (inactive).

For the compound `CCCc1nc(N2CCCC2)c(C#N)c2c1CCCC2`, the growth inhibition is 20.2% (inactive).

For `CN1CCN(c2nc3c(c(=O)n(C)c(=O)n3C)n2Cc2cccc3ccccc23)CC1`, the growth inhibition was -7.28% (inactive).

`Oc1c(I)cc(I)c2cccnc12`: the growth inhibition is 74.1% (active).

Take `COC(=O)c1ccc(C2/C(=C(\O)c3cccc(OC)c3)C(=O)C(=O)N2CCCN(C)C)cc1` (stereo unspecified): the growth inhibition was 1.92% (inactive).

As for `O=C(NCCCN1CCOCC1)C1(c2ccccc2)CCOCC1`, the growth inhibition was 2.07% (inactive).

Turning to `CCOc1ccc(N=C2C(=O)N(CN3CCOCC3)c3ccccc32)cc1`, the growth inhibition was 20.3% (inactive).

As to `Cc1ccc(Cn2ncc3c(N4CCOCC4)ncnc32)cc1`, the growth inhibition was 19.4% (inactive).

Regarding `O=C(Nc1ccccc1)c1cc(N2CCOCC2)nc2ccccc12`, the growth inhibition was 8.97% (inactive).

`N#Cc1nc(COc2ccccc2F)oc1NCCCn1ccnc1`: the growth inhibition is 5.01% (inactive).

As for `Clc1ccc2[nH]c3c(NCCCN4CCOCC4)ncnc3c2c1`, the growth inhibition is 89.9% (active).

As for `Brc1ccc(-c2cnnc(N3CCCC3)n2)cc1`, the growth inhibition is 24% (inactive).

Take `CCOC(=O)CSc1nc(N)c2c3c(sc2n1)CCCC3`: the growth inhibition is -5.16% (inactive).

On to `Cn1c(Cl)cnc1C1CC(=O)c2cc(Cl)ccc2O1` (stereo unspecified), for which the growth inhibition is 62.9% (active).

As to `NC(=O)CSc1nnc2n(-c3ccccc3)c(=O)c3c4c(sc3n12)CCCCC4`, the growth inhibition was 46% (inactive).

For `CCN(CC)C(=O)CSc1nc2ccccc2c(=O)n1CC1CCCCC1`, the growth inhibition was 59.2% (active).

`CCn1cc(C(=O)NCc2ccccn2)c(=O)c2cc(F)c(N3CCN(C)CC3)cc21`: the growth inhibition was -0.7% (inactive).

For `C[C@]12CC[C@@H]3c4ccc(OS(=O)(=O)O)cc4CC[C@H]3[C@@H]1CCC2=O`, the growth inhibition is -4% (inactive).

For `Cc1nc(-c2coc3cc(OCC(=O)O)ccc3c2=O)cs1`, the growth inhibition is 13.4% (inactive).

Consider `CCCCc1ccc(NC(=O)CSC2=C(C#N)C(c3ccco3)C3=C(CCCC3=O)N2)cc1` (stereo unspecified), for which the growth inhibition was 57.6% (active).

`CCCC(=O)N1CCN(c2nc(CC(C)C)c3c(c2C#N)CCC3)CC1`: the growth inhibition was 53.8% (active).

For `COc1ccc(Cn2ccnc2)cc1Br`, the growth inhibition was 7.92% (inactive).

For the compound `Cc1c(CCC#N)c(N2CCCCC2)n2c(nc3ccccc32)c1C#N`, the growth inhibition is 4.5% (inactive).

With `CSc1nc(Oc2ccc(=O)[nH]n2)nc(N(C)C)n1`, the growth inhibition is 2.49% (inactive).

In the case of `Cc1ccc2[nH]c3c(c2c1)CN(C(=O)CN1CCN(c2ccccn2)CC1)CC3`, the growth inhibition is 15.6% (inactive).

Regarding `CCN(CC)CCCN1C(=O)C(=O)/C(=C(/O)c2ccc(Cl)cc2)C1c1ccccn1` (stereo unspecified), the growth inhibition is -16.8% (inactive).

Consider `CCc1ccc(NC(=O)CSC2=C(C#N)C(c3ccco3)C3=C(CCCC3=O)N2)cc1` (stereo unspecified), for which the growth inhibition is 44.8% (inactive).

Take `O=C(Nc1ccccn1)c1ccc(=O)[nH]n1`: the growth inhibition is 5.88% (inactive).

Take `CCn1cc(C(=O)NCc2ccco2)c(=O)c2cc(F)c(N3CCN(C(=O)c4ccco4)CC3)cc21`: the growth inhibition was 59.3% (active).

For the compound `CCOc1ccc2nc(NC(NC(=O)CC)(C(=O)OC)C(F)(F)F)sc2c1` (stereo unspecified), the growth inhibition is 20.7% (inactive).

For the compound `CCOC(=O)c1ccc(CC2S/C(=C(\C#N)C(C)=O)NC2=O)cc1` (stereo unspecified), the growth inhibition was 26.4% (inactive).

For the compound `Cn1c(=O)c2c(nc(Oc3ccc4c(c3)OCO4)n2Cc2ccc(F)cc2)n(C)c1=O`, the growth inhibition was 17.7% (inactive).

Take `CCCCSc1nnc2n(CCc3ccccc3)c(=O)c3c4c(sc3n12)COC(C)(C)C4`: the growth inhibition was 13.8% (inactive).

On to `COc1ccc(C=NCCCN2CCOCC2)cc1`, for which the growth inhibition is 2.05% (inactive).

With `N#CCCn1cnc2c(=S)nc[nH]c21`, the growth inhibition was 5.6% (inactive).

As for `O=C1C2ON(c3ccccc3)C(c3ccncc3)C2C(=O)N1c1ccc(Br)cc1` (stereo unspecified), the growth inhibition is -9.58% (inactive).

For the compound `COCCCn1cnc2c(c1=O)c1nc3ccccc3nc1n2CCc1ccccc1`, the growth inhibition is 26.2% (inactive).

As to `CCOC(=O)c1[nH]c2ccc(OC)cc2c1C`, the growth inhibition is 12.4% (inactive).

Take `CCN(CC)C(=O)c1ccc(O)c(OC)c1`: the growth inhibition is -6.2% (inactive).

Take `Cc1ccc(C2/C(=C(/O)c3ccc(OC(C)C)cc3)C(=O)C(=O)N2CCN2CCOCC2)cc1` (stereo unspecified): the growth inhibition is -0.89% (inactive).

On to `N#CC1=C(SCC(=O)c2ccccc2)NC2=C(C(=O)CCC2)C1c1ccco1` (stereo unspecified), for which the growth inhibition was 69% (active).

With `COc1ccc(CCN2CCC(Nc3nc4ccccc4n3Cc3ccc(F)cc3)CC2)cc1`, the growth inhibition was 95.5% (active).

On to `O=C(Nc1cccnc1)c1cccnc1`, for which the growth inhibition is -4.29% (inactive).

Take `Cc1oc2cc(O)cc(C)c2c(=O)c1-c1cnn(-c2ccccc2)c1`: the growth inhibition is 59% (active).

In the case of `CC(NCCC(c1ccccc1)c1ccccc1)c1ccccc1` (stereo unspecified), the growth inhibition is 90.6% (active).

In the case of `CC(C)(C)c1cccc(/C=N/O)c1O`, the growth inhibition was 84.1% (active).

Take `CC1(C)Cc2c(c(N3CCCCC3)[nH]c(=S)c2C#N)CS1`: the growth inhibition was 4.02% (inactive).

For the compound `O=C(O)CCCC(=O)N1CCN(C(c2ccccc2)c2ccccc2)CC1`, the growth inhibition is 0.62% (inactive).

In the case of `CCN(CC)CCCN1C(=O)C(=O)/C(=C(/O)c2ccc3c(c2)CC(C)O3)C1c1cccnc1` (stereo unspecified), the growth inhibition is 1.89% (inactive).
